Bioassay records as filed in PubChem BioAssay.
Myeloid diff MLP: myeloid differentiation induction; ER-HoxA9 myeloid progenitors, lysozyme-GFP differentiation, flow cytometry; calls only at 10 µM; 360,000 tested, 1% active; AID 624256;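 active means normalized GFP-positive differentiation at or above the plate's own cutoff, the solvent-only control mean plus 3 SD; inconclusive means no clear call, values can overlap the other calls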;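 further: cells exposed to compound for four days before flow analysis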
Exocytosis inh: lytic granule exocytosis inhibition. 360,000 tested, 0.66% active. TALL-104 LAMP-1 surface exposure, flow cytometry; cells stimulated with thapsigargin and PMA. inhibition, % at 10 µM;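 active means inhibition above about 55%, limit read from the data; inconclusive means no clear call, values can overlap the other calls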
ABCB6 inh MLPCN: human ABCB6 transporter inhibition | K562-ABCB6 porphyrin accumulation, flow cytometry, 1 h; stronger effect = lower value | fluorescence ratio to DMSO, % at 10 µM | 360,000 tested, 0.19% active | Q9NP58;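 active means fluorescence ratio to DMSO below 75%, the collection mean minus 3 SD; inconclusive means too few cells collected in the well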;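 further: signal is porphyrin accumulated inside mitochondria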
Target sequence (Q9NP58 whole entry, looked up): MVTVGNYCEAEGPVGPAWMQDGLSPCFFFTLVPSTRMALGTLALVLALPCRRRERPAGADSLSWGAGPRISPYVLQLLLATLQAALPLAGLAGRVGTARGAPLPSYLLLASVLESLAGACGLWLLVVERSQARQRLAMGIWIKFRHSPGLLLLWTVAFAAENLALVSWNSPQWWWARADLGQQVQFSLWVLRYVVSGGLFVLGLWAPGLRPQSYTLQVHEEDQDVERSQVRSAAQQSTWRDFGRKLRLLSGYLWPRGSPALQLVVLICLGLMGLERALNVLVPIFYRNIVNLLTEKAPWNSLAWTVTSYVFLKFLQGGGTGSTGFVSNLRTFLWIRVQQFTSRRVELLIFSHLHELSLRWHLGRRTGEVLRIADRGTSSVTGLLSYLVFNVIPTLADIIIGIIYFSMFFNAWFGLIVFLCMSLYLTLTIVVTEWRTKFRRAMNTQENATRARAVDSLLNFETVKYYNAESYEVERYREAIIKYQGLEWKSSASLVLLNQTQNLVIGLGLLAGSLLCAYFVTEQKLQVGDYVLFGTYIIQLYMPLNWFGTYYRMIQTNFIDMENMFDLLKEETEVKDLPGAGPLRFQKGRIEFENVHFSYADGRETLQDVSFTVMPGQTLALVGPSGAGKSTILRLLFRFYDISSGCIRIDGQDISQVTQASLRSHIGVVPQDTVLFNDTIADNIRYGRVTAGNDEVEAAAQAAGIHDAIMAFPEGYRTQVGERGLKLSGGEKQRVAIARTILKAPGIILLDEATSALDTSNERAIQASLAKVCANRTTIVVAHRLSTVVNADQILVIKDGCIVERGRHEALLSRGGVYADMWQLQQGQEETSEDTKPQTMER
Of the large screens only hits and unclear results are named; the others gave an inactive call. A selection: hits, their analogues and other compounds. The true share with any hit is near 1.8%.

COc1ccc2c(C)cc(SCc3c(C)noc3C)nc2c1	Myeloid diff MLP active
NS(=O)(=O)c1ccc(CCNCc2cc(Cl)ccc2OCc2ccccc2)cc1	none
Cc1sc2nc(SCc3ccc(C(=O)O)cc3)n(Cc3ccco3)c(=O)c2c1C	none
Cc1ccc(S(=O)(=O)N2C3CCCCC3O[C@H]2CC(=O)c2cccc3ccccc23)cc1 (some centres undefined)	none (no result: ABCB6 inh MLPCN)
CSc1nc(C)c(C(=O)C[n+]2ccc(C)cc2)cc1C#N	Exocytosis inh 76
Cc1cc(C)nc(NC(N)=NC2CCCCC2)n1	Myeloid diff MLP active
CCc1c(C)nc2nc(SCc3ccccc3Cl)[nH]n2c1=O	ABCB6 inh MLPCN 61
CC1Nc2ccc(C(=O)NC3CCCCC3)cc2NC1=O (centres undefined)	Myeloid diff MLP active
CCC(C)NC(=S)Nc1ccc2nc(N3CCOCC3)cc(C)c2c1 (centres undefined)	none
O=C(CCCc1nc(-c2ccccc2Cl)no1)N1CCOCC1	none
O=C(CN1C(=O)NC2(CCCC2)C1=O)OCc1c(F)cccc1Cl	none
CCOC(=O)c1sc2nc3c(SCCC(=O)O)cc(C(=O)c4cc(OC)ccc4O)cn3c(=O)c2c1C	Myeloid diff MLP active
CCN1C(=O)/C(=C2/Sc3ccc(OC)cc3N2C)SC1=Nc1ccc(OC)cc1	none
Cc1ccc(-c2noc(CCC(=O)Nc3cccc(C(=O)NC4CC4)c3)n2)cc1	none
CCOC(=O)c1c(-c2ccccc2)csc1NC(=O)CSc1nnc(C)s1	none
CC1CN2C(c3ccc([N+](=O)[O-])cc3)=CSC2=N1 (centres undefined)	none
C(=N\Nc1nc(-c2ccccc2)cs1)/c1ccncc1	none
Cc1ccc(C(=O)N/C(=C\c2cn(C)c3ccccc23)C(=O)NCCCN2CCOCC2)cc1	none
CCC1(C)Cc2c(C#N)c(N)n(-c3ccccc3)c(=O)c2CO1 (centres undefined)	none
O=C(OCc1ccccc1)N1Cc2ccnnc2CC1c1ccccc1Br (centres undefined)	none
Nc1ncnc2c1ncn2[C@@H]1O[C@H](CNC(=O)[C@@H]2CCC(=O)N2)[C@@H](O)[C@H]1O	none
C[C@H]1CN=C(N(C)C)N1CC1CCC(C(C)(C)C)CC1 (some centres undefined)	none
CCc1nc2ccc(C(=O)NCCCN(C)C)cn2c1N(C)Cc1ccc(OC)cc1	none
CCc1nc2ccc(C(=O)NC3CCN(Cc4ccccc4)CC3)cn2c1N(C)Cc1cccs1	none
CN(C)S(=O)(=O)c1ccc(-c2csc(N/N=C/c3ccc(O)cc3)n2)cc1	Exocytosis inh 100.9
CCCOc1cc(N)ccc1C(=O)OCCN(CC)CC	none
COc1ccc(-c2cc(=O)c3cc(OC)ccc3[nH]2)cc1	Myeloid diff MLP active
O=C(c1cccs1)N1CCN(C2CCCCC2)CC1	none
CCOC(=O)C1CCCN(C(=O)c2cn(CC)c3ccc(S(=O)(=O)N4CCCC4)cc3c2=O)C1 (centres undefined)	none
Cc1cc(OCc2cc(C(=O)N(Cc3nccn3C)C(C)C)no2)cc(C)c1Cl	none
CN(C)c1nc(SCC(=O)Nc2ccccc2)nc(N2CCOCC2)n1	none
Cc1ccc(OCC(=O)N2N=C(c3ccc(Cl)cc3)CC2c2ccco2)c([N+](=O)[O-])n1 (centres undefined)	none
COc1ccc2cc3cc(C(=O)N4CCCCC4C)oc3nc2c1 (centres undefined)	Myeloid diff MLP active
CCn1nc(C)cc1C(=O)Sc1cccc(Cl)c1	Exocytosis inh 68
NC(=O)C1(N2CCCCC2)CCN(C(=O)c2cccs2)CC1	Myeloid diff MLP active
C=C1C(=O)[C@]23C[C@H]1CCC2[C@@]1(C)C(C[C@@H]3O)[C@](C)(C(=O)O)C[C@H](O)[C@@H]1O (some centres undefined)	none
COC(=O)c1cccc(N(CC(=O)NC2CCCCC2)C(=O)CNC(=O)c2cccs2)c1	none
COc1ccc(F)cc1C1=CC(=O)C[C@H](c2ccc3c(c2)OCO3)C1	Myeloid diff MLP active
Cc1nn(Cc2cccc(C(=O)Nc3ccn(Cc4ccccc4)n3)c2)c(C)c1[N+](=O)[O-]	Myeloid diff MLP active
O=C(CNC(=O)c1ccco1)N=Nc1c(O)[nH]c2ccc(Br)cc12	Myeloid diff MLP active
COc1ccc(CN(C(=O)CSc2nnc(-c3ccccc3C)o2)c2ccc(F)cc2)cc1	none
CCN(CC)C(=O)c1cccc(NC(=O)c2ccccc2OCc2c(C)noc2C)c1	none
CCc1c(C)nc2cc(-c3cccc(Br)c3)[nH]n2c1=O	none
O=C(NCc1ccccn1)c1cc(-c2ccccc2)nc2ccccc12	none
CCOC(=O)C1CCN(Cc2ccc3ccccc3c2)CC1	none
CC(=O)c1c(C)n(C)c2ccc(OC(=O)c3ccco3)cc12	Myeloid diff MLP active
